Laboratory results as given in the supplement of paper PMC12669032.
Values without a mark were called inactive.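 Rule for the calls: active = AUC reduced over 20% with Padj below 0.05 in at least 2 of 3 replicates; inactive = otherwise.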

Legend:
Roseburia intestinalis = experiment: growth AUC relative to DMSO control (median of replicates) (fraction); higher = more growth (less inhibition), active = hit call of the paper; details: 20 µM; 24 h
Summary of the method: (§1)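 Gut bacterial monocultures in mGAM were treated with 20 µM compound (1% DMSO) and grown anaerobically at 37 °C in round-bottom 96-well plates from OD600 0.05. OD600 was read hourly for 24 h, with the minimum OD set to 0. Area under the growth curve was normalised to the plate median of solvent-only wells, or to row and column medians on the industrial chemical plate. Each value is the median of three biological replicates, each grown on a separate day.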

Streptococcus salivarius = experiment: as above; details: 20 µM; 24 h
Summary of the method: as §1

| Compound | growth AUC (Roseburia intestinalis) | growth AUC (Streptococcus salivarius) |
| --- | --- | --- |
| Clc1ccc(C(c2ccccc2Cl)C(Cl)Cl)cc1 (stereo unspecified) | 0.911 | 0.966 |
| CCCCCC(C)OC(=O)COc1ccc(Cl)c2cccnc12 (stereo unspecified) | 0.931 | 0.877 |
| Cc1cc(CC(C)CC(C)(C)C)n(O)c(=O)c1.NCCO (stereo unspecified) | 0.995 | 1.02 |
| CC(C)Nc1nc(N)nc(Cl)n1 | 1.06 | 0.988 |
| O=c1cc(Cl)[nH]nc1-c1ccccc1 | 0.977 | 1.03 |
| COC(=O)c1ccc(C(F)(F)F)nc1S(=O)(=O)[N-]C(=O)Nc1nc(OC)cc(OC)n1.[Na+] | 0.941 | 1.02 |
| Oc1ccc2ccccc2c1N=Nc1ccccc1 | 1.13 | 0.914 |
| CCc1cccc(CC)c1N(COC)C(=O)C(=O)O | 1 | 1.02 |
| CC(Oc1ccc(Cl)cc1Cl)C(=O)NC(C)(C#N)C(C)C (stereo unspecified) | 0.968 | 0.918 |
| Cc1nn(C)c(F)c1C(=O)Nc1ccccc1C(C)CC(C)C (stereo unspecified) | 0.963 | 1.02 |
| O.O=C(Nc1ccc(Cl)c(Cl)c1)Nc1cc(Cl)ccc1Oc1ccc(Cl)cc1S(=O)(=O)[O-].[Na+] | 0.792 (active) | 0.478 (active) |
| CN(C(=O)NC(C)(C)c1ccccc1)c1ccccc1 | 1.02 | 0.933 |
| COC(=O)CCCOc1ccc(Cl)cc1Cl | 0.887 | 0.931 |
| COc1cccc(N(C)C(=S)Oc2cccc(C(C)(C)C)c2)n1 | 0.984 | 0.967 |
| COC(=O)CC(NC(=O)[C@@H](NC(=O)OC(C)C)C(C)C)c1ccc(Cl)cc1 (stereo partly specified) | 0.975 | 0.953 |
| CC(C)c1nn(C(=O)NC(C)(C)C)c(=O)n1N | 1.02 | 1.01 |
| c1ccc2cc3ccccc3cc2c1 | 0.933 | 0.919 |
| CCCN(CCOc1c(Cl)cc(Cl)cc1Cl)C(=O)NC=O | 0.979 | 0.993 |
| CCCCOC(=O)C(C)Oc1ccc(Oc2ccc(C(F)(F)F)cn2)cc1 (stereo unspecified) | 0.932 | 0.974 |
| CCOC(=O)c1cnn(C)c1S(=O)(=O)NC(=O)Nc1nc(OC)cc(OC)n1 | 1.08 | 1.01 |
| CN(C)C(=O)Nc1cc(C(C)(C)C)on1 | 1.03 | 1 |
| C=O | 1.1 | 1 |
| CCCCCCCCSCCO | 0.944 | 0.959 |
| CCCCCCCCCCCC[N+](C)(C)Cc1ccc(CC)cc1.[Cl-] | 0.0285 (active) | 1.03 |

| Compound | growth AUC (Roseburia intestinalis) | growth AUC (Streptococcus salivarius) |
| --- | --- | --- |
| Oc1ccccc1 | 1.04 | 0.987 |
| CCCCCCCCCC[N+](C)(C)Cc1ccccc1.[Cl-] | 0.885 | 0.926 |
| CNC(=O)Nc1nc2ccccc2s1 | 0.983 | 0.965 |
| CC(C)OC(=O)[C@@H](C)N(C(=O)c1ccccc1)c1ccc(F)c(Cl)c1 | 0.999 | 1 |
| CCOC(N)=O | 1.05 | 1.01 |
| CNC(=O)/C(=N/OC)c1ccccc1COc1cc(C)ccc1C | 1.02 | 1.06 |
| COC(=O)c1ccc(C)cc1C1=NC(C)(C(C)C)C(=O)N1 (racemic) | 0.934 | 0.97 |
| CN(C)C(=O)Nc1ccccc1 | 0.983 | 0.969 |
| CCOC(=O)[C@@H](C)Oc1ccc(Oc2cnc3cc(Cl)ccc3n2)cc1 | 1.01 | 1.04 |
| C#CCOc1cc(-n2nc(C(C)(C)C)oc2=O)c(Cl)cc1Cl | 0.909 | 0.963 |
| COCCOc1ccccc1S(=O)(=O)NC(=O)Nc1nc(OC)nc(OC)n1 | 0.907 | 0.98 |
| CC(C)NS(=O)(=O)NC(=O)c1cc(NC(N)=O)c(F)cc1Cl | 0.981 | 0.887 |
| O=S(=O)(Oc1ccc(Cl)cc1)c1ccccc1 | 0.988 | 0.955 |
| O=[N+]([O-])c1ccc2c(c1)Cc1ccccc1-2 | 1.01 | 0.988 |
| O=C(Nc1ccc(O)cc1-c1ccc(Cl)cc1)c1cccnc1Cl | 1.02 | 1.03 |
| CCCCCCC(C)OC(=O)C(C)Oc1ccc(Cl)cc1C (stereo unspecified) | 0.986 | 0.973 |
| CCCCCCC(C)OC(=O)COc1nc(F)c(Cl)c(N)c1Cl (stereo unspecified) | 0.967 | 0.966 |
| COc1nc(OC)nc(C(=O)c2cccc(F)c2N(C)S(=O)(=O)C(F)F)n1 | 1.01 | 1.02 |
| COC(=O)C(C)Oc1ccc(Oc2ccc(C(F)(F)F)cn2)cc1 (stereo unspecified) | 0.956 | 0.96 |
| Nc1ccc(S(=O)(=O)Nc2cnc3ccccc3n2)cc1 | 0.991 | 1.03 |
| CCc1cccc(C)c1N(C(=O)C(=O)O)[C@@H](C)C(=O)O | 0.973 | 0.943 |
| O=C(O)CCCc1c[nH]c2ccccc12 | 0.96 | 1 |
| CNC(=O)Sc1ccc(OS(C)(=O)=O)cc1 | 0.992 | 0.937 |
| COc1cc(OC)nc(NC(=O)NS(=O)(=O)Nc2ccccc2C(=O)C2CC2)n1 | 1.1 | 0.955 |
